Assay results from PubChem BioAssay (Tox21).
Results filed as inconclusive are left out. Calls of active or inactive are those of the source. The call rests on the fitted dose curve; in most records, active means well fitted activation curve with a large enough effect in the repeat runs; inconclusive means weak or mixed curves, or effect the other way; inactive means no such curve, though single readings can be large or run the other way.

Experiment: qHTS assay to identify small molecule agonists of the estrogen related receptor signaling pathway with the pleiotropic PPARgamma coactivator (PGC) from Tox21 10K library (AID 1224842); further: nearly all actives have a fitted effect of over 15% in size
Conditions: PGC/ERR reporter cell line, luciferase ONE-Glo, 18 h; series mostly up to 92.4 µM; activation: at the top concentration
From the text: National Center for Advancing Translational Sciences [NCATS] NIH Chemical Genomics Center [NCGC] U.S. Environmental Protection Agency [EPA] National Institutes of Environmental Health Sciences [NIEHS] National Toxicology Program [NTP] Assay overview: Estrogen related receptors (ERRs), the first orphan nuclear receptors discovered, play an important role in the control of cellular energy metabolism. ERRs are required for high-energy production in response to the environmental challenges. The pleiotropic PPARgamma coactivator (PGC) is a major partner of ERR and a key regulator in energy homeostasis. Together they have been implicated in the etiology of metabolic disorders such as Type 2 diabetes and metabolic syndrome. ERR-alpha was also identified as an adverse marker for breast cancer progression; ERR-alpha-positive tumors have a poor prognosis. To screen and to identify environmental compounds that perturb the PGC/ERR signaling pathways could provide valuable information for potential therapeutic or preventive measures in the treatment of metabolic disease. For identifying PGC/ERR agonists, PGC/ERR cell line (provided by NTP) has been used to screen Tox21 10K library.
Assay Protocol Summary: The PGC/ERR cells were dispensed at 2,000 cells/5 ul/well in 1536-well white plates using a Multidrop dispenser. After the assay plates were incubated at a 37 C/5% CO2 incubator for 6 hours, 23 nL of compounds dissolved in DMSO, positive and negative controls or DMSO only was transferred to the assay plate by a pin tool. The plates were incubated at 37 C for 18 hours. 4 ul/well of One-Glo reagent was added into the assay plates using a Flying Reagent Dispenser. After 30-minute incubation at room temperature, the luminescence intensity in the plates was measured using a ViewLux plate reader.
On the % scale 0 is the no-effect control and ±100 the full control effect.

Structure (SMILES) | activation | Potency
O=c1cccc[nH]1 | 1% (inactive) | 
CCCCCCCCCCOCC(O)CN (stereo not given) | -35.4% [at 42.5 µM] (inactive) | 
COC(=O)NCCC[Si](OC)(OC)OC | -2.94% (inactive) | 
CCc1c(Br)c(Br)c(Br)c(Br)c1Br | 0.363% (inactive) | 
S=P(N1CC1)(N1CC1)N1CC1 | -15.4% (inactive) | 
CCCCCCCC/C=C\CCCCCCCC(=O)NCc1ccc(O)c(OC)c1 | -5.23% [at 42.5 µM] (inactive) | 
c1cc2c3c(c1)ccc1cccc(c13)C2 | -0.439% (inactive) | 
Clc1ccc(C(Cn2ccnc2)OCc2ccsc2Cl)c(Cl)c1 (stereo not given) | -19.2% [at 42.5 µM] (inactive) | 
C=C(c1ccc(C(=O)O)cc1)c1cc2c(cc1C)C(C)(C)CCC2(C)C |  | inactive
CO[Si](CCC1CCC2OC2C1)(OC)OC (stereo not given) | 0.387% (inactive) | 
C=C(C)CCCC | -3.91% (inactive) | 
CCc1c(C(=O)O)c(=O)cnn1-c1ccc(Cl)cc1 | 0.46% (inactive) | 
CC(C)c1ccccc1N | -1.75% (inactive) | 
N[C@@H](CSSC[C@H](N)C(=O)O)C(=O)O | 4.81% [at 0.349 µM] (inactive) | 
CCOC(=O)[C@@](C)(N)Cc1ccc(O)c(O)c1 | 0.404% [at 42.5 µM] (inactive) | 
CC(C)=CCCC(C)O (stereo not given) | 0.0088% (inactive) | 
CCCCCCCC/C=C/CCCOC(C)=O | 1.54% (inactive) | 
CCCCOCC | 0.639% (inactive) | 
C(=C/c1ccccc1)/c1ccccc1 | 2.32% (inactive) | 
NC1(c2ccc(-c3nc4ccn5c(=O)[nH]nc5c4cc3-c3ccccc3)cc2)CCC1 | -17.6% [at 42.5 µM] (inactive) | 

Structure (SMILES) | activation | Potency
COc1cccc(CCc2ccccc2OCC(CN(C)C)OC(=O)CCC(=O)O)c1 (stereo not given) | -0.349% [at 42.5 µM] (inactive) | 
CN1CCN(C2Cc3ccccc3Sc3ccc(Cl)cc32)CC1 (stereo not given) | 4.72% [at 42.5 µM] (inactive) | 
CCN(CC)c1ccc(N)cc1 | -23.1% (inactive) | 
OCCCCl | -1.24% (inactive) | 
ClC/C=C\CCl | 1.81% (inactive) | 
CNC(=S)NN | -31.3% (inactive) | 
CCN(CC)CCNc1ccc(CO)c2sc3ccccc3c(=O)c12 | -25% [at 42.5 µM] (inactive) | 
CC1CCCCN1CCCOC(=O)c1ccc(OC2CCCCC2)cc1 (stereo not given) | 0.103% [at 42.5 µM] (inactive) | 
CCOC(/C=C(\C)CCC=C(C)C)OCC | 0.0675% (inactive) | 
O=C1NCN(c2ccccc2)C12CCN(CCCC(c1ccc(F)cc1)c1ccc(F)cc1)CC2 | -15.6% [at 42.5 µM] (inactive) | 
CC1(C)COCN1 | 2.65% (inactive) | 
CC(C)(C)c1cc(/C=C2\SC(=N)NC2=O)cc(C(C)(C)C)c1O | -18.6% (inactive) | 
CCCCCCCCCCCCCCCC | 0.263% (inactive) | 
CNC(=O)c1cc(Oc2ccc(NC(=O)Nc3ccc(Cl)c(C(F)(F)F)c3)cc2)ccn1 | -24.7% [at 42.5 µM] (inactive) | 
CCNc1nc(NC(C)CC)nc(OC)n1 (stereo not given) | 4.48% (inactive) | 
CCCOc1sc(C(=O)N2CCC(c3cc(CN)ccc3F)CC2)c(C)c1Br | -36.4% (inactive) | 
CO[C@H]1C=CO[C@@]2(C)Oc3c(C)c(O)c4c(O)c(cc(O)c4c3C2=O)NC(=O)/C(C)=C\C=C/[C@H](C)[C@H](O)[C@@H](C)[C@@H](O)[C@@H](C)[C@H](OC(C)=O)[C@@H]1C | -0.588% (inactive) | 
CCCCCCCCCCCCCC[n+]1ccccc1 | -33.5% (inactive) | 
CCOC(=O)C1=C(C)NC(C)=C(C(=O)OCC)C1c1ccccc1/C=C/C(=O)OC(C)(C)C | -17.6% [at 42.5 µM] (inactive) | 
CCCCCCCC/C=C\CCCCCCCC(=O)N(C)CC(=O)O | 0.015% (inactive) | 
